Data reported in PubChem BioAssay AID802 (Columbia University Molecular Screening Center, 2007).
Screen size: about 95,000 compounds; about 460 (0.48%) were called active. The sample as a whole holds a higher share of actives than the screen did. Values without a mark were called inactive.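 The calls were made as follows: active = inhibition above the batch mean plus 3 SD, with images confirmed as a hit by eye (cut at about 37% in these data); inconclusive = inhibition above that limit but hit not confirmed in images; inactive = inhibition not above that limit.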

Assay: blockers of endothelial VCAM-1 upregulation by TNFa – imaging, HUVEC, TNFa stimulus, immunofluorescence, primary screen (AID 802);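 also: 0% = TNF-stimulated DMSO wells and 100% = unstimulated control wells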
Conditions: HUVEC TNFa-induced VCAM-1 immunofluorescence, high-content imaging; at 2 µM; active compounds read high

Structure (SMILES)	inhibition
S=c1nccc(-c2cc(Cl)sc2Cl)[nH]1	2%
CC(CNC(=O)c1ccc(Br)o1)NC(=O)c1ccc(Br)o1 (stereo not given)	-12.4%
O=C(c1ccccn1)c1ncc(C(F)(F)F)cc1Cl	2.2%
Cc1ccc2c(c1)-c1c(ssc1=S)C(C)(C)N2C(=O)CN1C(=O)c2ccccc2C1=O	-19.4%
Cc1n[nH]c(=S)n1/N=C/c1ccc(Br)o1	4.4%
COc1cc(C(=O)N2CCN(C/C=C/c3ccccc3)CC2)cc(OC)c1C	-10.4%
O=c1[nH]c(CSc2ncc(-c3ccc(F)cc3)n2Cc2ccco2)nc2ccccc12	-0.9%
COc1cc(NS(=O)(=O)c2ccc(N/C=C(\C=O)c3nc4cc(Cl)ccc4o3)cc2)nc(OC)n1	-2.6%
COc1ccccc1NC(=O)C1CCCN(c2cc(C)nc3ncnn23)C1 (stereo not given)	3.1%
CCOc1ccccc1NC(=O)c1cccnc1	-0.4%
Cc1cc(-c2ccccc2)nc(N2CCC(C(=O)NC34CC5CC(CC(C5)C3)C4)CC2)n1	-5.8%
Cc1cccc(NC(=O)C(C)N2C(=O)C3C4CC(C(Br)C4Br)C3C2=O)c1 (stereo not given)	8.5%
CCOC(=O)C1(S(=O)(=O)c2ccccc2)CCN(Cc2ccccc2)CC1	-5.9%
CN(C)c1ccnc(Oc2ccc(F)cc2)c1C#N	-15.3%
CCOC(=O)Cc1csc(NC(=O)CSc2nnc(-c3cccnc3)n2Cc2ccco2)n1	15.6%
CC1(C)Cc2c(C#N)c(SCc3nc4ccccc4[nH]3)nc(N3CCOCC3)c2CO1	7.1%
Cc1ccc(C2C(C#N)C(C#N)N3CCCN23)cc1 (stereo not given)	-8%
COc1ccc(CCNC(=O)CSc2nnc(-c3cccc(F)c3)o2)cc1OC	11.2%
C=CCn1c(SCC(=O)c2ccc(Br)cc2)nnc1C(C)NC(=O)Cc1ccc(OC)cc1 (stereo not given)	12.4%
O=[N+]([O-])c1ccc(NCCCN2CCOCC2)c(Cl)c1	-2.6%
S=C(NCc1cccs1)Nc1ccc(Cl)cc1	-27.9%
COc1cccc(CNc2nc3nc4c(c(=O)n3[nH]2)CCC4)c1	15.2%
O=C(Nc1ccn(Cc2ccccc2F)n1)c1ccc(COc2ccc(Cl)cc2Cl)o1	4.3%
c1ccc(Nc2nc(N3CCOCC3)c3ccccc3n2)cc1	-8.6%

Structure (SMILES)	inhibition
O=S(=O)(NCc1cccnc1)c1ccc(Cl)nc1	0.2%
CCOC(=O)c1c(NC(=S)Nc2ccccc2)sc2c1CCN(C)C2	12.8%
COC(=O)C(NC(=O)c1ccc(OC)cc1)(Nc1ncc(S(=O)(=O)c2ccc([N+](=O)[O-])cc2)s1)C(F)(F)F (stereo not given)	-3.1%
NS(=O)(=O)c1cccnc1Nc1cccc(Cl)c1	-4.5%
CCOc1ccc(C(=O)NC2CCN(C(=O)Nc3ccccc3OC)CC2)cc1	-14.1%
CCN(CC)CCn1c(=S)[nH]c2ncccc2c1=O	11%
COc1ccc(CC(=O)Nc2ccc(-c3nnc(-c4ccc(C)cc4)o3)cc2)cc1	-1.2%
COC(=O)c1cc(OC)c(OC)cc1NC(=O)CSc1ccc(C)cc1	-25%
O=C(O)CSc1nccn1-c1cccc(Cl)c1	-15%
Cc1cc(Oc2ccccc2)nc(N2CCOCC2)n1	0.8%
COc1ccc(Nc2cc(=O)oc3ccccc23)cc1	88.9% (active)
O=C(NCCCN1CCOCC1)c1cnn2c(-c3ccccc3)cc(-c3ccccc3)nc12	12%
CC(C)(C)OC(=O)c1c(N)n(CCCN2CCCC2=O)c2nc3ccccc3nc12	-22.1%
Cc1cc2cc3c(cc2nc1SCC(=O)Nc1c(C)cccc1C)CCC3	6%
CC1=NN(Cc2ccccc2)C(=O)/C1=C/c1ccc(N(C)C)cc1	3.7%
O=C1CSC(c2cccc(F)c2)N1c1ccc(O)cc1 (stereo not given)	-1.8%
O=C(/C=C/c1ccco1)Nc1cccc(-c2nc3ccccc3[nH]2)c1	9.8%
C/C(=C\C(=O)c1ccccc1)Nc1cccc(O)c1	-2.3%
O=C(O)c1cccnc1NC1CCCC1	-5.2%
Cc1cc(NC(=O)CS(=O)(=O)c2cn(C)c3ccccc23)no1	28.9%
CCN(CC)CCN1C(=O)C(=O)/C(=C(/O)c2cnn(-c3ccccc3)c2C)C1c1cccs1 (stereo not given)	-0.9%
COc1cc(/C=N/NC(=O)Nc2ccccc2)ccc1OCCOc1ccccc1C	51.1% (active)
COC(=O)c1cc2nc(-c3ccccc3)cc(C(F)(F)F)n2n1	-20.1%
COc1ccc(-c2nnc(SCC(=O)NC3CCCCC3)o2)cc1OC	87.2% (active)

Structure (SMILES)	inhibition
CCc1ccc(Nc2ncc3c(n2)CC(c2ccco2)CC3=O)cc1 (stereo not given)	-20.6%
Cc1cccc(N=C2NC(=O)CS2)c1C	97.1% (active)
CCOc1ccc(NC(=O)Nc2cc(C)ccc2OC)cc1	11.7%
CC(=O)c1cccc(NC(=O)C2CCCN2S(=O)(=O)c2cccc3nsnc23)c1 (stereo not given)	-0.5%
CCOc1ccc(-n2c(N)c(C(=O)NCC3CCCO3)sc2=S)cc1 (stereo not given)	-3.3%
CC(=O)c1cn(CCCCCCCCCCn2cc(C(C)=O)c(=O)[nH]c2=O)c(=O)[nH]c1=O	5.5%
CCn1nccc1C(=O)Nc1ccc(Cl)c(Cl)c1	2.3%
COc1ccc(C(=O)Nc2nc(-c3ccc(S(=O)(=O)N4CCOCC4)cc3)cs2)cc1	-4.5%
CCC(=O)Nc1ccc2nc(C)n(Cc3ccccc3Cl)c(=O)c2c1	-5.1%
CSCc1cc(N2CCOCC2)nc(SCc2ccc(Cl)cc2Cl)n1	5.1%
CCOC(=O)c1ccc(NC(=O)CS(=O)(=O)c2cn(CC)c3ccccc23)cc1	7%
C/C(=C\C(=O)c1cccnc1)Nc1ccc(C)c(C)c1	89.1% (active)
Cc1cc(/C=N/NC(=O)CC2(C)OCCO2)c(C)n1-c1ccc(Cl)c(Cl)c1	-7.1%
COC(=O)c1ccc(S(=O)(=O)N2CCC(c3nc4ccccc4o3)CC2)cc1	-1.2%
CCCCNC(=O)CSc1nc2n[nH]c(C)c2c(=N)n1-c1cccc(Cl)c1C	10.7%
Cc1cc(C(F)F)n2nc(C(=O)Nc3ccc(S(=O)(=O)NC45CC6CC(CC(C6)C4)C5)cc3)nc2n1	5.2%
Cc1nc([N+](=O)[O-])nn1C12CC3CC(CC(Br)(C3)C1)C2	11.3%
Cc1ccc(-n2nc3ccc(NC(=O)/C=C/c4ccco4)cc3n2)cc1C	46.8% (active)
CC(C)NC(=O)CSc1nnc(COc2ccccc2Cl)o1	6.7%
Cc1cccc2c(=O)n3c(nc12)CCCCC3	13.3%
c1ccc(-n2nnnc2NC2CCCCCC2)cc1	-15.1%
CCc1ccc(/C=N/NC(=O)c2ccc(OC3CCCC3)cc2)s1	-3.5%
COC(=O)C1C(=O)c2c([nH]c(C(=O)OCCSC)c2C)CC1C (stereo not given)	1.9%
Nc1cc(=O)nc(SCc2ccccc2)n1Cc1ccco1	95% (active)

Structure (SMILES)	inhibition
Cc1cc(C)n(-c2nnc(C)n2NC(=O)c2cccc(Cl)c2)n1	-8.8%
Cc1ccc(-n2ncc3c(Nc4cccc(C(=O)O)c4)ncnc32)cc1	-17%
O=C(Nc1ccccc1)c1ccc2c(c1)OCO2	-10.7%
O=C(CN1CCSCC1)N/N=C/c1ccc(F)cc1	-11.6%
CCOc1cccc(C(=O)Nc2nnc(-c3cccs3)s2)c1	-0.3%
CC(C)c1nc(N2CCOCC2)c(C#N)c2c1COC(C)(C)C2	-40.7%
COc1ccccc1/C=C/C1=NC(=C\N(C)C)/C(=O)O1	5.1%
Cc1cc2cc(CNC(=O)c3cccs3)ccc2[nH]1	11.4%
O=C(CS(=O)(=O)c1cn(Cc2cccc(F)c2)c2ccccc12)N1CCCCC1	50.1% (active)
CC(=O)Nc1ccc(N2C(=O)CCC2=O)cc1C	8.8%
Cn1c(NN)nc2sc3c(c2c1=O)CCC3	27.5%
CCOC(=O)N1CCN(C(=O)CSc2ccc(Cl)cc2)CC1	-18.1%
CCc1nnc(NC(=O)CSc2nc3ccccc3c(=O)n2CCCOC)s1	1.6%
O=S(=O)(c1cccc(S(=O)(=O)N2CCC(n3nnc4ccccc43)CC2)c1)N1CCCCC1	-12.3%
CC(C)(C)c1cc2cccnc2n1Cc1ccccc1	9.9%
Cc1ccc(F)cc1NC(=O)c1cccc(N(C)C)c1	-5.6%
CCn1c2ccccc2c2cc(NC(=O)C/C(C)=N/NC(=O)c3ccccc3N)ccc21	1.3%
CCC(=O)Nc1cccc(NC(=O)c2cccnc2)c1	7.8%
COc1ccc(N2CCN(Cc3cc(=O)oc4ccc5ccccc5c34)CC2)cc1	9.8%
COc1ccc(C(C(=O)NCc2ccccc2)N(Cc2cccs2)C(=O)c2cnccn2)cc1 (stereo not given)	2.9%
CSc1nc2nc3c(c(=O)n2[nH]1)CCC3	7.1%
Cc1cc(C)c2cc(CN(Cc3nnnn3Cc3ccc(F)cc3)C3CCCC3)c(=O)[nH]c2c1	1.5%
COc1ccccc1CNC(=O)c1ccc(SC)cc1OC	18.6%
